Records with an inconclusive call do not appear. The source made the active and inactive calls. The calls were made as follows, unless noted: active = hit-call score of the fitted dose curve at least 0.9, where 1 is the maximum; inconclusive = response in the unintended direction; inactive = score below 0.9.
Experiments:
[1] = molecular target: Estrogen receptor (Homo sapiens) (UniProt P03372); assay: OT_ERa_GFPERaERE_0480: Odyssey Thera (OT) 8-hour HeLa Transcription Induction Assay for Estrogen Receptor (AID 2283381; active = hit-call score of the fitted dose curve at least 0.9, where 1 is the maximum; inactive = score below 0.9)
Chain of Estrogen receptor (Homo sapiens) (P03372 whole entry, looked up): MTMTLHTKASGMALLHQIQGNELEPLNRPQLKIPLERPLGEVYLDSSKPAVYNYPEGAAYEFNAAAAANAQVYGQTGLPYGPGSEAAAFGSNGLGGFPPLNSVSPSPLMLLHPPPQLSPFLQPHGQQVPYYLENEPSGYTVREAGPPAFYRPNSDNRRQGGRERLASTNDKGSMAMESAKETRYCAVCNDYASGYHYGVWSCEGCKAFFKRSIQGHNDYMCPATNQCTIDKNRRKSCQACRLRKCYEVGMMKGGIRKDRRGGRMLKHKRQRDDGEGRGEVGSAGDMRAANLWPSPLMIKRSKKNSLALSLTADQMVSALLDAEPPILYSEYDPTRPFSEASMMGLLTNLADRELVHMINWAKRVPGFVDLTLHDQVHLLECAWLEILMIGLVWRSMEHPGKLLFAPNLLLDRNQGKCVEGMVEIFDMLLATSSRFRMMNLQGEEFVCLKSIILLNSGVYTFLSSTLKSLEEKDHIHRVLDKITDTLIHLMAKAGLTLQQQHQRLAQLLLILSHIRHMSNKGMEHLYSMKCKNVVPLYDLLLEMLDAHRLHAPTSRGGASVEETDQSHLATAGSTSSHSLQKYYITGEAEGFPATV
How it was run: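 Fluorescence microscopy with high-content image analysis measures ERE-driven GFP induction in HeLa cells at 8 h post-dose. Increases fitted against DMSO baseline.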

[2] = molecular target: Bile acid receptor (Homo sapiens) (UniProt Q96RI1); assay: OT_FXR_FXRSRC1_0480: Odyssey Thera (OT) 8-hour HEK293T Protein-Complementation Assay for Farnesoid X receptor/SRC-1 Co-activator (AID 2283383)
Chain of Bile acid receptor (Homo sapiens) (Q96RI1 whole entry, looked up): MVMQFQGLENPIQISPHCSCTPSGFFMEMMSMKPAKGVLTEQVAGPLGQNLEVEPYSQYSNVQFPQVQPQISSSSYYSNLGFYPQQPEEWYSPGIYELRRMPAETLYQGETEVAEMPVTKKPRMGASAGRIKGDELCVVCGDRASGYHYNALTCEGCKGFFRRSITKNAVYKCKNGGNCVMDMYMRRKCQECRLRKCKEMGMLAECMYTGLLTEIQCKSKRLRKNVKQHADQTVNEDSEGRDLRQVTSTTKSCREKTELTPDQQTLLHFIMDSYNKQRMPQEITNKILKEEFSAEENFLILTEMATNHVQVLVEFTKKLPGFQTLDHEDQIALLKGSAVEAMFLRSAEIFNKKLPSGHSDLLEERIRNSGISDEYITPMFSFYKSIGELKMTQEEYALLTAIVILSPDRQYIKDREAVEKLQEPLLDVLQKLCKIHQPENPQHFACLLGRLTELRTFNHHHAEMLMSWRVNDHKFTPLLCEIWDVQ
How it was run: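 Binding of FXR to coactivator SRC-1 was read as fluorescence from a reconstituted split reporter in HEK293T cells, 8 h after chemical addition. Only increases in signal versus DMSO were fit.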

[3] = molecular target: Retinoic acid receptor RXR-alpha (Homo sapiens) (UniProt P19793); assay: OT_NURR1_NURR1RXRa_0480: Odyssey Thera (OT) 8-hour HEK293T Protein Complementation Assay for Nurr1/retinoid X receptor (RXR) (AID 2283385)
Chain of Retinoic acid receptor RXR-alpha (Homo sapiens) (P19793 whole entry, looked up, the tested form may be a part): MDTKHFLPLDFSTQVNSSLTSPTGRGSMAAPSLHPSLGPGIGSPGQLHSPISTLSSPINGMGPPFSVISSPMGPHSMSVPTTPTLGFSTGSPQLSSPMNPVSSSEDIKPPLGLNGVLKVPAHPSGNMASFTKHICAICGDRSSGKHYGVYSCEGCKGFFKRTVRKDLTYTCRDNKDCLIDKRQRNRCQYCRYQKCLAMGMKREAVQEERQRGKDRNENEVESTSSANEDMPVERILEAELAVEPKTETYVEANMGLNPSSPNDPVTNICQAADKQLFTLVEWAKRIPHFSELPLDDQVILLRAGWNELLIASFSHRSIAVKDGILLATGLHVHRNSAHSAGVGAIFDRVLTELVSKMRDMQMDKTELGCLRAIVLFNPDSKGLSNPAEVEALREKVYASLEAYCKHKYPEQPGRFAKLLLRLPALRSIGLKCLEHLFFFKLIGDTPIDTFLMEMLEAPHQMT
How it was run: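 Interaction of Nurr1 with RXRα read as reconstituted reporter fluorescence in a HEK293T fragment-complementation system, 8 h post-treatment; increase over DMSO baseline analysed.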

[4] = molecular target: Retinoic acid receptor RXR-alpha (Homo sapiens) (UniProt P19793); assay: OT_NURR1_NURR1RXRa_1440: Odyssey Thera (OT) 24-hour HEK293T Protein Complementation Assay for Nurr1/retinoid X receptor (RXR) (AID 2283386)
How it was run: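 Gain in fluorescence, fitted relative to DMSO, reflects Nurr1–RXRα association in HEK293T cells after 24 h dosing. Bait and prey are each linked to a reporter-protein fragment that reassembles on interaction.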

[5] = molecular target: Peroxisome proliferator-activated receptor gamma (Homo sapiens) (UniProt P37231); assay: OT_PPARg_PPARgSRC1_0480: Odyssey Thera (OT) 8-hour Protein-Complementation Assay for Peroxisome Proliferator-activated Receptor Gamma / SRC-1 Co-activator (AID 2283387);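 also: nuclear to cytoplasmic split Venus YFP fluorescence ratio reporting PPARg SRC-1 interaction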
Chain of Peroxisome proliferator-activated receptor gamma (Homo sapiens) (P37231 whole entry, looked up, the tested form may be a part): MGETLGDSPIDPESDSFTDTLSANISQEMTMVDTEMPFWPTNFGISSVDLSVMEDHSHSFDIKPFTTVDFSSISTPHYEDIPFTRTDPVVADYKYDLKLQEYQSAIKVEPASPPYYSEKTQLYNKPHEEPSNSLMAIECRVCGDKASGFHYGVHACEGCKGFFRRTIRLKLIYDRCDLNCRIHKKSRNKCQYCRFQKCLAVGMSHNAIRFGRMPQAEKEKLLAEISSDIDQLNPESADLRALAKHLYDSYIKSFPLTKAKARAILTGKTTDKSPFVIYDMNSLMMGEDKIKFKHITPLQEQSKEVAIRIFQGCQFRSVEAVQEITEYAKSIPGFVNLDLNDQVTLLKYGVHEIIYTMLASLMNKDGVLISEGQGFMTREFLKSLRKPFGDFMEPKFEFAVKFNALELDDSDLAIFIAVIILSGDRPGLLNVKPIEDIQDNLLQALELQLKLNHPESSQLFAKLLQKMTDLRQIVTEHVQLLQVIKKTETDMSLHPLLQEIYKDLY
How it was run: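 Read-out: 488 nm N/C fluorescence ratio from complemented Venus YFP fragments, ≥350 cells per image, gain-of-signal fitted against DMSO baseline. Fusions of PPARg/SRC-1 with IFP1/IFP2 expressed transiently in HEK293T; compounds applied 8 h.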

[6] = molecular target: Peroxisome proliferator-activated receptor gamma (Homo sapiens) (UniProt P37231); assay: OT_PPARg_PPARgSRC1_1440: Odyssey Thera (OT) 24-hour Protein-Complementation Assay for Peroxisome Proliferator-activated Receptor Gamma/ SRC-1 Co-activator (AID 2283388);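 also: nuclear to cytoplasmic ratio of reconstituted Venus YFP fluorescence in fixed imaged cells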
How it was run: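 Protein-fragment complementation between PPARg and coactivator SRC-1 was measured by fluorescence imaging in transiently transfected HEK293T cells after 24 h treatment. Signal was quantified as N/C ratio in the 488 nm channel, with DMSO as negative control.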

[7] = ATG_XTT_Cytotoxicity: Cytotoxicity Assessment in the Attagene TRANS-FACTORIAL HepG2 Assay (AID 2283584)
How it was run: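 Cells: human HepG2, transiently transfected with MRTU reporter constructs. Exposure 24 h. Readout: XTT, cell number. Baseline/neg ctrl DMSO; loss-of-signal scored.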

[8] = TOX21_p53_BLA_p2_viability: Viability Assessment in the Tox21 HCT-116 p53 Agonism Beta-lactamase Assay, Phase 2 (AID 2283591);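 also: compound exposure lasted 16 h at 37 °C; actives lower the ATP signal meaning cytotoxicity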
How it was run: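 Cytotoxicity readout: CellTiter-Glo ATP luminescence, 30 min at room temperature, after the beta-lactamase read. Cells were HCT116 exposed 16 h at 37C to compounds pin-transferred at 217-fold dilution from DMSO stocks.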

[9] = molecular target: Estrogen receptor (Homo sapiens) (UniProt P03372); assay: OT_ERa_GFPERaERE_0120: Odyssey Thera (OT) 2-hour HeLa Transcription Induction Assay for Estrogen Receptor (AID 2283382)
How it was run: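 Fluorescence-microscopy images of the GFP-ERα/ERE reporter, scored by high-content image algorithms, give the readout. HeLa exposure lasted 2 h, and only signal increase over DMSO was fitted.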

[10] = CEETOX_H295R_11DCORT: CeeTox H295R High-throughput Steroidogenesis Assay for 11-Deoxycortisol (11DCORT) (AID 2283432; active = hit-call score of the fitted dose curve at least 0.9, where 1 is the maximum; inactive = score below 0.9;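 as to AC50: 11-deoxycortisol secreted into the medium measured by LC-MS/MS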); conditions: actives raise or lower the signal
How it was run: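 H295R cells; 10 uM forskolin prestim 48 h; compound in 0.1% DMSO 48 h; media extracted with MTBE; 11-deoxycortisol by LC-MS/MS, 7-point standard curve; gain/loss vs DMSO baseline; viability by MTT in same wells.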

[11] = CEETOX_H295R_OHPREG: CeeTox H295R High-throughput Steroidogenesis Assay for OH-Pregnenolone (OHPREG) (AID 2283434; active = hit-call score of the fitted dose curve at least 0.9, where 1 is the maximum; inactive = score below 0.9); conditions: actives raise or lower the signal
How it was run: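 Secreted 17alpha-hydroxypregnenolone measured by HPLC-MS/MS after liquid-liquid extraction. Human adrenal H295R cells received 48 h forskolin (10 uM) stimulation before 48 h chemical exposure at 0.1% final DMSO; MTT viability in same wells; bidirectional fit against DMSO.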

[12] = CEETOX_H295R_OHPROG: CeeTox H295R High-throughput Steroidogenesis Assay for OH-Progesterone (OHPROG) (AID 2283435; active = hit-call score of the fitted dose curve at least 0.9, where 1 is the maximum; inactive = score below 0.9;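 as to AC50: 17alpha-hydroxyprogesterone secreted into medium measured by HPLC-MS/MS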); conditions: actives raise or lower the signal
How it was run: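 Medium steroid levels read by LC-MS/MS after 48 h chemical treatment (0.1% DMSO) of human adrenal H295R cells that had been forskolin-primed (10 uM, 48 h). Gain or loss fitted against DMSO; MTT cytotoxicity checked per well.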

[13] = CEETOX_H295R_CORTIC: CeeTox H295R High-throughput Steroidogenesis Assay for Corticosterone (CORTIC) (AID 2283437; active = hit-call score of the fitted dose curve at least 0.9, where 1 is the maximum; inactive = score below 0.9); conditions: actives raise or lower the signal
How it was run: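 Medium corticosterone was quantified by tandem mass spectrometry following 48 hours of chemical exposure (0.1% DMSO) in human H295R cells previously stimulated 48 hours with 10 uM forskolin. Viability checked by MTT; chemicals diluted and retested when viability fell below 70%.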

[14] = CEETOX_H295R_CORTISOL: CeeTox H295R High-throughput Steroidogenesis Assay for Cortisol (AID 2283438; active = hit-call score of the fitted dose curve at least 0.9, where 1 is the maximum; inactive = score below 0.9); conditions: actives raise or lower the signal
How it was run: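 Cortisol measured by HPLC-MS/MS after MTBE extraction of medium from H295R cells exposed 48 h to chemical (0.1% DMSO), following 48 h prestimulation with 10 uM forskolin. Viability assessed by MTT in the same wells.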

[15] = CEETOX_H295R_DOC: CeeTox H295R High-throughput Steroidogenesis Assay for DOC (AID 2283439; active = hit-call score of the fitted dose curve at least 0.9, where 1 is the maximum; inactive = score below 0.9); conditions: actives raise or lower the signal
How it was run: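 11-Deoxycorticosterone quantified in medium by MTBE extraction and HPLC-MS/MS after 48 h chemical exposure (0.1% DMSO) of forskolin-primed (10 uM, 48 h) H295R cells. Same-well MTT viability; data fitted bidirectionally against DMSO.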

[16] = CEETOX_H295R_ESTRADIOL: CeeTox H295R High-throughput Steroidogenesis Assay for Estradiol (AID 2283440; active = hit-call score of the fitted dose curve at least 0.9, where 1 is the maximum; inactive = score below 0.9;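 also: estradiol secreted into medium quantified by LC-MS/MS after dansyl derivatisation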); conditions: actives raise or lower the signal
How it was run: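 Estradiol secreted into the medium was measured by tandem mass spectrometry after liquid-liquid extraction and dansylation. Human H295R cells had been forskolin-primed (10 uM, 48 h) before a 48 h chemical exposure with 0.1% DMSO.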

[17] = CEETOX_H295R_ESTRONE: CeeTox H295R High-throughput Steroidogenesis Assay for Estrone (AID 2283441; active = hit-call score of the fitted dose curve at least 0.9, where 1 is the maximum; inactive = score below 0.9); conditions: actives raise or lower the signal
How it was run: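 Estrone secreted into medium quantified by LC-MS/MS after dansyl chloride derivatization, following 48 h chemical exposure (0.1% DMSO final) of forskolin-prestimulated (10 uM, 48 h) H295R cells; gain or loss fitted against DMSO; MTT viability in same wells.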

[18] = CEETOX_H295R_PROG: CeeTox H295R High-throughput Steroidogenesis Assay for Progesterone (PROG) (AID 2283442; active = hit-call score of the fitted dose curve at least 0.9, where 1 is the maximum; inactive = score below 0.9;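 as to AC50: human H295R adrenal cells primed with 10 µM forskolin before dosing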); conditions: actives raise or lower the signal
How it was run: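 Steps: seed H295R cells and let them adhere overnight; prime 48 h with 10 uM forskolin; dose with compound in DMSO at 0.1% final for 48 h; extract medium steroids with MTBE; measure progesterone by LC-MS/MS. MTT viability was run in the same wells.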

Measured: AC50

CC=C1CC2C=CC1C2 (stereo not given)
inactive: [1] | [2] | [3] | [4] | [5] | [6] | [7]

NC(=O)c1ccccc1O
inactive: [1] | [2] | [3] | [4] | [5] | [6] | [7] | [8]

CCCCCc1ccc(Cl)cc1
inactive: [1] | [9] | [2] | [3] | [4] | [5] | [6] | [7] | [8]

O=S1(=O)OC(c2ccc(O)cc2)(c2ccc(O)cc2)c2ccccc21
inactive: [9] | [4] | [5] | [6]
active: [1] 73 µM

CC(C)(C)c1ccc(-c2ccc(C(C)(C)C)cc2)cc1
active: [2] 33.5 µM | [3] 85.6 µM | [4] 78.3 µM
inactive: [1] | [5] | [6]

CCOC(=O)Cc1cccc2ccccc12
active: [10] 34.3 µM | [11] 61.3 µM | [12] 40.1 µM | [15] 30.8 µM | [18] 24.9 µM
not listed: [2] | [7]
inactive: all other assays above

CN(C)c1ccc(C(=N)c2ccc(N(C)C)cc2)cc1
active: [3] 27.7 µM | [4] 26.7 µM | [5] 30.6 µM | [6] 28.7 µM | [11] 3.27 µM
not listed: [2] | [14]
inactive: all other assays above

O=C(C(Cl)Cl)N1CCOC12CCCCC2
inactive: [1] | [2] | [3] | [4] | [5] | [6] | [7] | [8]

Reference: PubChem BioAssay (EPA / NIEHS)
